Screening results (PubChem BioAssay)
D2 antagonist: HTS Assay for Allosteric Antagonists of the Human D2 Dopamine Receptor: Primary Screen for Antagonists. HEK293 TREx D2 cells, calcium flux, dopamine EC80. actives 2% (n = 340,000). inhibition, % at 10 µM. AID 485344, 2010; in the data active = inhibition above about 30%; inactive = below that, where a call was filed
Target sequence (P14416 whole entry, looked up): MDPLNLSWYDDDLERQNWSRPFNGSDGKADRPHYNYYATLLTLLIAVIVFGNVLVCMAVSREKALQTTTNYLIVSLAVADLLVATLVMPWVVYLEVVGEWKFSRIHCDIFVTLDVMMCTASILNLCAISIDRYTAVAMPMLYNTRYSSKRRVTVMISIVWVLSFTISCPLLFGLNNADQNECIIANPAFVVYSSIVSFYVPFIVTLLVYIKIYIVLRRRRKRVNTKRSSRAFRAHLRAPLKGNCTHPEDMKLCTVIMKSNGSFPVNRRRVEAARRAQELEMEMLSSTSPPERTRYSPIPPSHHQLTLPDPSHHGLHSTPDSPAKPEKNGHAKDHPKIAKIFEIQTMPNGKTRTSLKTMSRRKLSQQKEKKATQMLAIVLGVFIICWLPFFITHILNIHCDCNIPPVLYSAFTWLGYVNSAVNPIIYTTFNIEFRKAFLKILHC
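Overnight-induced (tetracycline, 30 C) HEK293 T-REx cells carrying force-coupled D2 receive a no-wash calcium dye, then compound, then EC80 dopamine at 180 s; signals are read kinetically throughout.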
D2 PAM-1: HTS Assay for Positive Allosteric Modulators of the Human D2 Dopamine Receptor: Primary Screen for Potentiators; D(2) dopamine receptor (Homo sapiens), P14416; potentiation, % at 10 µM; AID 485347, 2010; actives 0.34% (n = 340,000); HEK293 T-REx D2, calcium flux, EC20 dopamine potentiation;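 active = potentiation over 3 SD above the plate norm, cut at about 30% in these data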
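Potentiation of an EC20 dopamine calcium response is measured in a force-coupled, tetracycline-inducible Hek293 Trex D2 line. Compound-only kinetic reads over 180 s flag agonists before dopamine addition.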
D2 ag-1: Beta-Arrestin HTS for Positive Allosteric Modulators of the Human D2 Dopamine Receptor: Agonists | D(2) dopamine receptor (Homo sapiens), P14416 | actives 0.084% (n = 360,000) | activation, % (test concentration not listed) | DiscoveRx PathHunter D2 beta-arrestin, luminescence, 90 min; 100% = 57 uM dopamine signal; in the data active = activation above about 40%; inconclusive = between about 15% and that limit
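Agonist mode: compounds alone added to overnight-plated D2 PathHunter cells for 90 min at 37 C, with 57 uM final dopamine (EC100) defining full response. Beta-arrestin recruitment detected by chemiluminescent reagent, read after 1 h at ambient temperature.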
D2 ag-2: HTS Assay for Allosteric Agonists of the Human D2 Dopamine Receptor: Primary Screen for Agonists; D(2) dopamine receptor (Homo sapiens), P14416; actives 0.53% (n = 340,000); HEK293 T-REx D2 cells, calcium flux agonist mode; activation, % at 2 µM;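 active = activation over 3 SD above normal in the single-dose calcium agonist read, cut at about 30% in these data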
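In this primary screen, compounds producing a positive calcium signal within 180 s of addition to tetracycline-induced, force-coupled HEK293 Trex D2 cells are flagged; cells are dye-loaded with a no-wash calcium kit beforehand.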
D2 PAM-2: Beta-Arrestin HTS for Positive Allosteric Modulators of the Human D2 Dopamine Receptor: Potentiators. D(2) dopamine receptor (Homo sapiens), P14416. DiscoveRx D2 beta-arrestin cells, luminescence, 90 min; 100% = 57 uM dopamine signal. potentiation, % (test concentration not listed). actives 0.23% (n = 360,000). AID 624464, 2012; in the data active = potentiation above about 50%; inconclusive = mostly about 30% to 49%
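PathHunter D2 cells, attached overnight at 37 deg C, received compound in DMSO plus dopamine at EC20 (50 nM final) for 90 min at 37 deg C. Beta-arrestin recruitment was read as luminescence after 1 h with detection reagent at ambient temperature.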
A number is an active result; 0 = inactive; ? = inconclusive; - = no result shown. A selection: hits, their analogues and other compounds. The true share with any hit is near 2.4%.

SMILES | D2 antagonist | D2 PAM-1 | D2 ag-1 | D2 ag-2 | D2 PAM-2
COc1ccc(-c2cn[nH]c2-c2ccc(OCc3ccc(F)cc3)cc2O)cc1OC | 44.7 | 0 | 0 | 0 | 0
COc1ccc2nc(SCc3cccnc3)c(C#N)cc2c1 | 0 | 0 | 0 | 0 | 0
COc1ccc(OC)c(NC(=O)CCN2CCN(Cc3ccccc3)CC2)c1 | 0 | 0 | 0 | 36 | 0
COc1ccc(CCNC(=S)NC2CCN(Cc3ccccc3)CC2)cc1 | 71 | 0 | 0 | 0 | 0
CC1(C)Cc2cccc(OCC(O)CNCc3ccccn3)c2O1 (configuration not stated) | 0 | 0 | 0 | 0 | 0
CCC(C)NC(=O)CN1C(=O)COc2ccc(S(=O)(=O)N3CCOCC3)cc21 (configuration not stated) | 44 | 0 | 0 | 0 | 0
CC(C)c1ccc2c(c1)NC(c1ccc(F)cc1)=NC(c1cccs1)=N2 | - | 0 | - | 0 | -
CC[C@@H](C(=O)[C@@H](C)[C@@H](O)[C@H](C)[C@@H]1O[C@@H]([C@@H](CC)C(=O)O)CC[C@@H]1C)[C@H]1O[C@]2(C=C[C@@H](O)[C@]3(CC[C@@](C)([C@H]4CC[C@](O)(CC)[C@H](C)O4)O3)O2)[C@H](C)C[C@@H]1C | - | - | 0 | - | 64
COc1ccc(Nc2nc(C(=O)N3CCc4ccccc4C3)cs2)cc1 | 81.5 | 0 | 0 | 0 | 0
Cc1ccc(SCC(=O)OCC(=O)N(CCC#N)c2ccccc2)cc1 | 33 | 0 | 0 | 0 | 0
COc1ccc(CNC(=O)CN2C(=O)c3cccnc3Oc3ccc(C)cc32)cc1 | - | 0 | - | 0 | -
O=C(C1CCN(Cc2cccs2)CC1)N1CCN(Cc2ccc3c(c2)OCO3)CC1 | 0 | - | 0 | 0 | 0
CC1CC(C)(C)NC(=S)N1CCC(=O)NCCc1ccc(Cl)cc1 (configuration not stated) | 34.7 | 0 | 0 | 0 | 0
CS(=O)(=O)c1cccc(-c2nnc(NC(=O)c3ccc4c(c3)OCCO4)o2)c1 | - | 0 | - | 0 | -
CCOC(=O)CSc1nc2ccc(NC(=O)COc3ccc(F)cc3)cc2s1 | - | 0 | - | 0 | -
O=C(/C=C/c1ccc(Cl)cc1)NC(=S)Nc1ccc(CN2CCOCC2)cc1 | 0 | 0 | 0 | 35.0 | 0
CCCCn1c(SCC(=O)Nc2cc(C)on2)nnc1-c1cccs1 | 0 | 0 | 0 | 0 | 0
CSc1ncc(Cl)c(C(=O)Nc2ccc(S(=O)(=O)N3CCC(C)CC3)cc2)n1 | - | 0 | - | 0 | -
Cc1ccccc1NS(=O)(=O)c1cc2c(cc1C)NC(=O)CO2 | 0 | 0 | 0 | 0 | 0
COc1ccc(CCC(=O)NNC(=O)Nc2cc(Cl)ccc2C)cc1 | 33 | 0 | 0 | 0 | 0
O=C(COc1ccc(Cl)cc1)Nc1ccc2nc(SCC(=O)N3CCCC3)sc2c1 | - | 0 | - | - | -
COCc1ccc(CN2CCC(C(=O)Nc3cccc(-c4cscn4)c3)CC2)o1 | 32 | 0 | 0 | 0 | 0
COc1ccc(NC(=O)c2cnc(SCC(=O)Nc3nc4ccc(C)cc4s3)n(C)c2=O)cc1 | - | 0 | - | 0 | -
O=C1CC(NS(=O)(=O)c2ccc([N+](=O)[O-])cc2)CN1c1cccc(F)c1 (configuration not stated) | 0 | 42.3 | 0 | 0 | 0
COc1ccc(-c2onc3ccc(Br)cc23)cc1 | 0 | 0 | ? | 0 | 100.2
SMILES | D2 antagonist | D2 PAM-1 | D2 ag-1 | D2 ag-2 | D2 PAM-2
COc1ccc(C(CNC(=O)c2ccc(C)c(S(=O)(=O)Nc3ccccc3OC)c2)N2CCCC2)cc1 (configuration not stated) | 49 | 0 | 0 | 0 | 0
CN(c1ccccc1)c1nc(N)c([N+](=O)[O-])c(N2CCCCCC2)n1 | 0 | 0 | 0 | 0 | 0
CCOC(=O)c1sc(-c2ccccc2)nc1C | 0 | 0 | 0 | 0 | 0
CN(C)c1ccc(O)c2c1CC1CC3C(N(C)C)C(=O)C(C(N)=O)=C(O)[C@@]3(O)C(=O)C1=C2O (some centres not stated) | - | - | 0 | - | 0
CCOC(=O)c1[nH]c2ccc(OCC)cc2c1NC(=O)CN1CCN(c2ccccn2)CC1 | 36 | 0 | 0 | 0 | 0
CCCOc1cccc(C(=O)N(Cc2cc(OC)c(OC)c(OC)c2)C2CCS(=O)(=O)C2)c1 (configuration not stated) | - | 0 | - | - | -
O=S(=O)(c1ccc(Cl)cc1)c1nnn2c1nc(NCc1cccs1)c1sccc12 | - | 0 | - | 0 | -
CC12CCC(C(=O)N3CCN(c4ccccc4)CC3)(CC1=O)C2(C)C (configuration not stated) | 0 | 0 | 0 | 0 | 0
CCn1c(C)cc(/C=C2/SC(=S)NC2=O)c1C | 0 | 0 | 0 | 0 | 0
C=CCn1c(SCC(=O)Nc2ccc(C(=O)OCC)cc2)nnc1-c1sc(N)nc1C | 31 | 0 | 0 | 0 | 0
CCCSCCCNC(=O)C1CCN(C(=O)c2cnn(-c3ccccc3)c2-n2cccc2)CC1 | - | 0 | - | 0 | -
O=C(CN(C(=O)c1csnn1)c1cccc(F)c1)NCc1ccc2c(c1)OCO2 | 42.3 | 0 | 0 | 0 | 0
CCOC(CNC(=O)Cn1nc(Cc2ccncc2)c2ccccc2c1=O)OCC | 0 | 0 | 0 | 0 | 0
COc1ccc(NS(=O)(=O)c2cc(NC(=O)CCNC(C)=O)ccc2N2CCCCC2)cc1 | 36.8 | 0 | 0 | 0 | 0
COc1ccc(CCNC(=O)c2cc3c(s2)-c2c(C)cccc2OC3)c(OC)c1 | - | 0 | - | 0 | -
COc1ccc(C(=O)N(c2ccc(C)cc2)S(=O)(=O)c2ccc(C)cc2)cc1 | - | - | - | 0 | -
N/C(Cn1cncn1)=N\OC(=O)c1ccc(Cl)cc1Cl | 0 | 0 | 0 | 0 | 0
Cc1cc(NC(=O)c2ccccc2F)nc2c1c(=O)oc1ccccc12 | 0 | 42 | 0 | 0 | 0
CC1(C)OC2OC(C(=O)N/N=C/c3ccccc3F)C3OC(C)(C)OC3C2O1 (configuration not stated) | 0 | 0 | 0 | 0 | 0
CCN(CC)CCn1c(=S)[nH]c2cc(C(=O)NCc3ccc(C)cc3)ccc2c1=O | 36.4 | 0 | 0 | 0 | 0
CCn1ncc(/C=C2/SC(=S)NC2=O)c1C | 0 | 0 | 0 | 32.8 | 0
COc1ccc(C2=C(C)C(=O)N(Cc3ccc(C(=O)NCc4cccc(C)c4)cc3)S2(=O)=O)cc1 | - | 0 | - | 0 | -
CCOC(=O)CSc1nnc(NC(=O)c2cc([N+](=O)[O-])cc([N+](=O)[O-])c2)s1 | 0 | 0 | 0 | 0 | 63
CCOc1ccccc1NC(=O)Cc1csc(COc2cccc(C)c2)n1 | - | 0 | - | 0 | -
CCCN1CCN(C(=O)CCc2nnc3ccc(N4CCN(c5cccc(OC)c5)CC4)nn23)CC1 | 31.8 | 0 | 0 | 0 | 0
CCOC(=O)C1(Cc2ccccc2C(F)(F)F)CCN(C2CCC2)CC1 | 32.1 | 0 | 0 | 0 | 0
COc1ccc(/C=C/C(=O)O)cc1COc1cccc(C)c1 | 40.3 | 0 | 0 | 0 | 0
